Assay results from the supplement of paper PMC10849652.
About 8,800 targets were measured; listed, in parts, are those with a hit and a random draw of the rest. About 0.5% of all pairs of compound and target were hits.

Legend:
Experiment in all cases: log2 fold change, soluble protein after heating vs DMSO (PISA); higher = thermal stabilisation; K562 lysate, 10 uM; active = over 0.2 and 3.5 SD of the protein, either way, in both replicates (recomputed)
erlotinib = compound: C#Cc1cccc(Nc2ncnc3cc(OCCOC)c(OCCOC)cc23)c1 [erlotinib]
In short: (§1)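 K562 pellets were dounce-homogenised in PBS pH 7.4 with 1 mM MgCl2, and the crude extract at 1 mg/mL protein was treated with 10 μM compound for 30 min. Aliquots were heated for 3 min across 48°C-58°C, pooled, and brought to 0.5% NP-40 at 4°C; soluble protein was the supernatant after 21,000xg for 90 min. Soluble protein was quantified by TMTpro 16plex LC-MS/MS with channel sums equalised, and reported as log2 fold change in thermal stability against DMSO controls, with values from duplicates.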

[1] = compound: C/C(=N\NC(=O)C1=CC(=CC=C1)S(=O)(=O)N2CCOCC2)/C3=C(C=CC(=C3)Cl)O
In short: as §1

[2] = compound: C1=CC(=CC=C1C2=NC3=C(N2)C=C(C=C3)C(=O)N)OC4=CC=C(C=C4)Cl
In short: as §1

[3] = compound: C1=CC2=C(C=CC(=C2)/C=C\3/C(=O)NC(=NCC4=CC=CS4)S3)N=C1
In short: as §1

[4] = compound: C1=CC2=NC=CN=C2C=C1/C=C/3\C(=O)NC(=O)S3
In short: as §1

[5] = compound: C1=CC=C(C=C1)C2=NC(=C(N2)C3=CC=NC=C3)C4=CC(=C(C=C4)Cl)O
In short: as §1

[6] = compound: C1=CC=C2C(=C1)C3=NNC4=CC=CC(=C43)C2=O
In short: as §1

[7] = compound: C1CCN(C1)C(=O)NC2=CC=CC(=C2)NC3=NC=C(C(=N3)NCCC4=CN=CN4)Br
In short: as §1

[8] = compound: C1CN(CCC1(CC2=CC=C(C=C2)Cl)N)C3=NC=NC4=C3C=CN4
In short: as §1

IRAK-1-4 Inhibitor I = compound: C1COCCN1CCN2C3=CC=CC=C3N=C2NC(=O)C4=CC(=CC=C4)[N+](=O)[O-] [IRAK-1-4 Inhibitor I]
In short: as §1

ibrutinib = compound: C=CC(=O)N1CCC[C@@H](n2nc(-c3ccc(Oc4ccccc4)cc3)c3c(N)ncnc32)C1 [ibrutinib]
In short: as §1

[9] = compound: CC(=O)c1cnc2ccc(-c3cc(Cl)c(O)c(Cl)c3)nc2c1N[C@H]1CC[C@H](CN(C)C)CC1
In short: as §1

ralimetinib = compound: CC(C)(C)Cn1c(N)nc2ccc(-c3[nH]c(C(C)(C)C)nc3-c3ccc(F)cc3)nc21 [ralimetinib]
In short: as §1

[10] = compound: CC(C)(O)CC(=O)NCCn1ccc2ncnc(Nc3ccc(Oc4cccc(C(F)(F)F)c4)c(Cl)c3)c21
In short: as §1

[11] = compound: CC(C)C1=C2N=C(C=C(N2N=C1)NCC3=CC=CC=C3)NCCCCCCN
In short: as §1

[12] = compound: CC1=C(C(CC(=O)N1)C2=CC=C(C=C2)C(F)(F)F)C(=O)NC3=C(C=C4C(=C3)C=NN4)F
In short: as §1

[13] = compound: CC1=C(C2=C(C=C1)C(=O)C3=CC=CC=C3N2CCCN)C
In short: as §1

[14] = compound: CC1=C(C=C(C=C1)NC(=O)C2=CC(=CC=C2)C(C)(C)C#N)NC3=CC4=C(C=C3)N=CN(C4=O)C
In short: as §1

[15] = compound: CC1=C(C=C(C=C1)NC(=O)C2=CC(=CC=C2)N(C)C)NC(=O)C3=CC=C(C=C3)O
In short: as §1

[16] = compound: CC1=CC=C(C=C1)SC2=C3C=C(SC3=CN=C2)C(=O)N
In short: as §1

Measured: log2 fold change

HLCS (UniProt P50747)
UniProt P50747, sequence (P50747 whole entry, looked up): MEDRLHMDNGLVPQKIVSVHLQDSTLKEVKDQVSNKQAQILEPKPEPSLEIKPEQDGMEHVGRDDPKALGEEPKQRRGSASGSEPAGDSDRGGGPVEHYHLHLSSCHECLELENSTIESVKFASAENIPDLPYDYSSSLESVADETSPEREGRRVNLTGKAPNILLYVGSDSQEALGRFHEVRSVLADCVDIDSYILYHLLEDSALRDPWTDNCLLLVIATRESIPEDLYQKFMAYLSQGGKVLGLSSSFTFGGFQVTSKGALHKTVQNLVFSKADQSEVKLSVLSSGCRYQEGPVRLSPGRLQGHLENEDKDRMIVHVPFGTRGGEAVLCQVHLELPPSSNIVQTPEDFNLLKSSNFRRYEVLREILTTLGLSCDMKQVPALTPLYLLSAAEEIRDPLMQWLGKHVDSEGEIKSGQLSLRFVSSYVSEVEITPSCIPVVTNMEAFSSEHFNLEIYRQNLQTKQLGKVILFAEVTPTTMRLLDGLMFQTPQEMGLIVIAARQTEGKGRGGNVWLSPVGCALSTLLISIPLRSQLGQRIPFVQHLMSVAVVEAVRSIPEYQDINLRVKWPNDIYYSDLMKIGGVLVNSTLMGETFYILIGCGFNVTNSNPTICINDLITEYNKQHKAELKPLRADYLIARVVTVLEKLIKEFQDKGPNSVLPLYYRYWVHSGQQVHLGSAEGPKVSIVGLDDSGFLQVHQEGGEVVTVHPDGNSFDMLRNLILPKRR
inactive: erlotinib 0.019 | [1] -0.071 | [2] 0.013 | [3] 0.03 | [4] -0.017 | [5] -0.004 | [6] -0.019 | [7] 0.008 | [8] -0.034 | IRAK-1-4 Inhibitor I -0.008 | ibrutinib 0.012 | [9] 0.023 | ralimetinib -0.005 | [10] -0.019 | [11] -0.025 | [12] 0.018 | [13] -0.015 | [14] 0.029 | [15] 0.057 | [16] -0.032

HNRNPM (UniProt P52272)
UniProt P52272, sequence (P52272 whole entry, looked up): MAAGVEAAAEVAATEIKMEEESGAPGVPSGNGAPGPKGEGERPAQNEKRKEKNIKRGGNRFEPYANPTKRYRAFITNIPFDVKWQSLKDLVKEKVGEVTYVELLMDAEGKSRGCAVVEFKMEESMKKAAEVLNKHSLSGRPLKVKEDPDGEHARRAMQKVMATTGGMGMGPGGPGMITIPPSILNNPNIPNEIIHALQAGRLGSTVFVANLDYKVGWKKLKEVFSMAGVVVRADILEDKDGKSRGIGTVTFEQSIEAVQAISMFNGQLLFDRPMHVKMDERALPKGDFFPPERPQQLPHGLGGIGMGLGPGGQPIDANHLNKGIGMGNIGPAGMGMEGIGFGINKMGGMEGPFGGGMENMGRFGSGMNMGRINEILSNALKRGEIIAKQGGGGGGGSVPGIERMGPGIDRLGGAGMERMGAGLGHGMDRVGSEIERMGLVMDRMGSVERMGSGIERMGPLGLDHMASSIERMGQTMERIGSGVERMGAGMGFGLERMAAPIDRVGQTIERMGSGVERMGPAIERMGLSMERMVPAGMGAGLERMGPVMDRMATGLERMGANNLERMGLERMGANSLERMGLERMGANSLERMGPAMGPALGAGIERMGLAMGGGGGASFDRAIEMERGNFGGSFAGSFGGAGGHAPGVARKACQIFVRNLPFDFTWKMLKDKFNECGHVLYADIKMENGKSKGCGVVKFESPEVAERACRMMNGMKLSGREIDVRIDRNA
inactive: erlotinib -0.015 | [1] -0.046 | [2] 0.004 | [3] -0.022 | [4] 0.051 | [5] -0.036 | [6] -0.039 | [7] -0.022 | [8] -0.003 | IRAK-1-4 Inhibitor I 0.005 | ibrutinib -0.031 | [9] 0.024 | ralimetinib 0.034 | [10] -0.048 | [11] 0.02 | [12] 0.051 | [13] 0.062 | [14] -0.183 | [15] 0.021 | [16] 0.007

GSTP1 (UniProt P09211)
UniProt P09211, sequence (P09211 whole entry, looked up): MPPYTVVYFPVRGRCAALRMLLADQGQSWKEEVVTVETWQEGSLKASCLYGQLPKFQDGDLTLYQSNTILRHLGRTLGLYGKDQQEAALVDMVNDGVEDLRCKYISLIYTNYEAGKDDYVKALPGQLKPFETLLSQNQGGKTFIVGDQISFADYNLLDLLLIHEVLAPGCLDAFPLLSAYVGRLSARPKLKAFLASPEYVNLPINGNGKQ
inactive: erlotinib -0.008 | [1] 0.035 | [2] -0.024 | [3] 0.036 | [4] 0.08 | [5] -0.002 | [6] 0.007 | [7] -0.022 | [8] -0.022 | IRAK-1-4 Inhibitor I 0 | ibrutinib -0.012 | [9] 0.042 | ralimetinib 0.011 | [10] -0.003 | [11] 0.021 | [12] -0.011 | [13] 0.036 | [14] -0.025 | [15] 0.003 | [16] -0.003

KBTBD4 isoform 2 (UniProt Q9NVX7)
UniProt Q9NVX7, sequence (Q9NVX7 whole entry, looked up): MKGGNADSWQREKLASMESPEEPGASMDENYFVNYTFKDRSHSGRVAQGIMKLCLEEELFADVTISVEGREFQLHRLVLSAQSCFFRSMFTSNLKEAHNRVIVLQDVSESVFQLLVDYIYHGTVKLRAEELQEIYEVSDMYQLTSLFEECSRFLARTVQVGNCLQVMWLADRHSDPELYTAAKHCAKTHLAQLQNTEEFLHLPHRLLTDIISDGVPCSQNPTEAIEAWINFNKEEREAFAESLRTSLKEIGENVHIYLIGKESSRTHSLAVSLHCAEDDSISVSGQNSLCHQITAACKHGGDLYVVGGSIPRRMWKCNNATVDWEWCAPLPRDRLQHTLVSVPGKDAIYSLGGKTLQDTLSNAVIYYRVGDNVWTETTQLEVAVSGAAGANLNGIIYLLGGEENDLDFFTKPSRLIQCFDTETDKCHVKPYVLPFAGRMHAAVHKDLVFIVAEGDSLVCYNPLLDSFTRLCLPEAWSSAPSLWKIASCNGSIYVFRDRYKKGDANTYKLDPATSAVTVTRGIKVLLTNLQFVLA
inactive: erlotinib 0.09 | [1] 0.013 | [2] 0.036 | [3] 0.013 | [4] -0.096 | [5] 0.016 | [6] -0.073 | [7] -0.028 | [8] 0.013 | IRAK-1-4 Inhibitor I -0.017 | ibrutinib 0.051 | [9] -0.026 | ralimetinib -0.069 | [10] 0.009 | [11] -0.039 | [12] -0.156 | [13] -0.045 | [14] 0.142 | [15] -0.014 | [16] 0.031

HK1 isoform 2 (UniProt P19367)
UniProt P19367, sequence (P19367 whole entry, looked up): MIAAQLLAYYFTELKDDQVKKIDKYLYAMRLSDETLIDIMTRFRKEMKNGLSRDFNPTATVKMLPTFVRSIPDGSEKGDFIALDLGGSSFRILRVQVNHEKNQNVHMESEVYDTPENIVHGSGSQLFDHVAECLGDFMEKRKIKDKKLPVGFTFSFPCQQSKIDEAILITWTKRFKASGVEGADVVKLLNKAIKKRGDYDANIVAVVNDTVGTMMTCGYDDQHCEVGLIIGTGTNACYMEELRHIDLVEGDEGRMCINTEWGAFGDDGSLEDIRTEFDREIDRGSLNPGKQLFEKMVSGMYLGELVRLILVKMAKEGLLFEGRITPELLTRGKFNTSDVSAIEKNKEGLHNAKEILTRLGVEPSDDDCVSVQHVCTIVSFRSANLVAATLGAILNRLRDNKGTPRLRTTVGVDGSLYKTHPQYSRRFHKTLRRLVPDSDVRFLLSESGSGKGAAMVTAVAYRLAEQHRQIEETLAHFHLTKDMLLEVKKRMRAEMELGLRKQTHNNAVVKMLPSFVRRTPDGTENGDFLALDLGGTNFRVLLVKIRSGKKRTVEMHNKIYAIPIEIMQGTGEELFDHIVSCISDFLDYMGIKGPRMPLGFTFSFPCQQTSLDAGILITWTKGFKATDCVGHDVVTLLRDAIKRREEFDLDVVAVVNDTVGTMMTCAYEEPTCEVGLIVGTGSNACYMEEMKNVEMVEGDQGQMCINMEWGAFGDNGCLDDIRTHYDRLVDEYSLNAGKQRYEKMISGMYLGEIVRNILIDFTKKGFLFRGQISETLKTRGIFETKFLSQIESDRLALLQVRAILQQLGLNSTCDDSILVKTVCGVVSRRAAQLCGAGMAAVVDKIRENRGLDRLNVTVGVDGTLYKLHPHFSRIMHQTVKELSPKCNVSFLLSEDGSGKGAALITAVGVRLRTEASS
inactive: erlotinib -0.027 | [1] -0.006 | [2] 0.009 | [3] 0.006 | [4] 0.007 | [5] 0.007 | [6] -0.006 | [7] 0.001 | [8] 0.014 | IRAK-1-4 Inhibitor I -0.002 | ibrutinib -0.007 | [9] 0.005 | ralimetinib -0.008 | [10] 0.021 | [11] -0.029 | [12] -0.029 | [13] 0.025 | [14] 0.023 | [15] 0.016 | [16] 0.008

GNE isoform 2 (UniProt Q9Y223)
UniProt Q9Y223, sequence (Q9Y223 whole entry, looked up): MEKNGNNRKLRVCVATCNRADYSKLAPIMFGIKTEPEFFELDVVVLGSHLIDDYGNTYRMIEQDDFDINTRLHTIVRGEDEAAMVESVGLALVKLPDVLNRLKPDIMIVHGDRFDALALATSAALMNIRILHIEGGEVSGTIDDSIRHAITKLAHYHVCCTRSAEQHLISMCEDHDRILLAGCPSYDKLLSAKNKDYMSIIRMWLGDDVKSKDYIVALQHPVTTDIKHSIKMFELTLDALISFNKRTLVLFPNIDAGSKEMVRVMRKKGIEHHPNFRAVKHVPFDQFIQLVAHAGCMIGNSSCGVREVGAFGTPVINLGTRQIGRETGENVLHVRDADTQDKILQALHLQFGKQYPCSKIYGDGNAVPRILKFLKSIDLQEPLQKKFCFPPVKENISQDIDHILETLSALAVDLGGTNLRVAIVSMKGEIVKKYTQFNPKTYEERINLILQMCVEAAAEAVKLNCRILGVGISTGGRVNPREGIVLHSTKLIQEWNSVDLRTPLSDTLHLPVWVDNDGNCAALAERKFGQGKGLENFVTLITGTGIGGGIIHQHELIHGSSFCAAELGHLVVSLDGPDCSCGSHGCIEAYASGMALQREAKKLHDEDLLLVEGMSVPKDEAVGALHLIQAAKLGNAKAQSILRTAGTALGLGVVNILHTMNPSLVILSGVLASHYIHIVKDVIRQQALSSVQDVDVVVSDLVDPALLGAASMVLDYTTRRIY
inactive: erlotinib 0.035 | [1] -0.067 | [2] -0.042 | [3] -0.032 | [4] 0.011 | [5] 0.064 | [6] -0.031 | [7] -0.024 | [8] 0.023 | IRAK-1-4 Inhibitor I -0.042 | ibrutinib -0.036 | [9] 0.009 | ralimetinib 0.033 | [10] -0.036 | [11] -0.007 | [12] -0.011 | [13] -0.036 | [14] -0.001 | [15] 0.069 | [16] 0.009

HECTD4 (UniProt J3KPF0)
inactive: erlotinib 0.076 | [1] -0.002 | [2] 0.035 | [3] -0.125 | [4] -0.02 | [5] 0.024 | [6] -0.055 | [7] -0.027 | [8] 0.01 | IRAK-1-4 Inhibitor I -0.009 | ibrutinib 0.017 | [9] -0.024 | ralimetinib 0.001 | [10] 0.007 | [11] -0.032 | [12] -0.028 | [13] -0.036 | [14] 0.032 | [15] 0.021 | [16] 0.009

INTS8 (UniProt Q75QN2)
UniProt Q75QN2, sequence (Q75QN2 whole entry, looked up): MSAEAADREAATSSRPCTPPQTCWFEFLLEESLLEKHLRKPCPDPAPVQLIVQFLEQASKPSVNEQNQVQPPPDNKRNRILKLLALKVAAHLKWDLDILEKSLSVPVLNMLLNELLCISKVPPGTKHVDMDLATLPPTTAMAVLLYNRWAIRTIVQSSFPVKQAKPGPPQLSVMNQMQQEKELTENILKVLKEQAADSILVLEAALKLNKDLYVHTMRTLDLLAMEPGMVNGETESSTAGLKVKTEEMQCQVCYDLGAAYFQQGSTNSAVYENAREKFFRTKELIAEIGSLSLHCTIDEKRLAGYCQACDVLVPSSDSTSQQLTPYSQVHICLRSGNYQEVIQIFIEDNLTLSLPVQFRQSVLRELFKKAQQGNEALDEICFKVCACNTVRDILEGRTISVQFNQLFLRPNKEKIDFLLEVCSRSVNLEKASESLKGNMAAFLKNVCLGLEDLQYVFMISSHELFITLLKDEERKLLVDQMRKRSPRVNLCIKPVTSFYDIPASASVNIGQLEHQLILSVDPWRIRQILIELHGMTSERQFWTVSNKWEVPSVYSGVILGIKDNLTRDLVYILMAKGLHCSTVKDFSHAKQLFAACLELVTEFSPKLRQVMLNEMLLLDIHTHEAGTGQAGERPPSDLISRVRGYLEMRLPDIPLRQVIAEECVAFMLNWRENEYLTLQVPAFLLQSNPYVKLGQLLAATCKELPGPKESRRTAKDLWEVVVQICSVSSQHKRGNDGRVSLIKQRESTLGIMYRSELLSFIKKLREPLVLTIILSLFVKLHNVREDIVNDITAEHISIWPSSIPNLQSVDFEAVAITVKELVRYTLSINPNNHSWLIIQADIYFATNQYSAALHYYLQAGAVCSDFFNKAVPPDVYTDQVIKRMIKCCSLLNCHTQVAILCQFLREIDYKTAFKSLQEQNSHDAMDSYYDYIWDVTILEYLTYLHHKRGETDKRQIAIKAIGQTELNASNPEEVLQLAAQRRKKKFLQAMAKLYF
inactive: erlotinib -0.002 | [1] 0.043 | [2] -0.051 | [3] 0.02 | [4] -0.048 | [5] 0.037 | [6] -0.004 | [7] 0.066 | [8] -0.035 | IRAK-1-4 Inhibitor I 0.015 | ibrutinib 0.024 | [9] 0.028 | ralimetinib 0.058 | [10] -0.028 | [11] 0.009 | [12] -0.021 | [13] -0.179 | [14] 0.023 | [15] -0.033 | [16] 0.031
